# Screening data as filed in PubChem.
# Most compounds without a hit are left out; they make up all but 12% or so of the library.
# Shiga toxin inh: blocks Shiga toxin action in Vero cells; inhibition, % at 38.7 µM; 290,000 compounds, 9.2% hits; Vero cells, Shiga toxin protein synthesis inhibition reporter; AID 2315; in the data active = inhibition mostly above about 28%, no sharp cut-off; inactive = mostly below about 43%; note: 0% is about no effect
# FMDV inh: foot and mouth disease virus antiviral activity; FMDV antiviral cell-based qHTS; Potency, µM (top dose mostly 57.9 µM), for inactives: top-dose activity change, negative = inhibition, actives largely listed as inhibitors; 410,000 compounds, 1.2% hits; calls by dose curve; tested in HEK293T cells; note: read-out not given here; potency is the fitted concentration of half-maximal effect; % is set by controls: 0 for no effect and ±100 for the full control effect; nearly all actives have a fitted effect of over 45% in size
# Sm TGR block: S. mansoni TGR enzyme inhibition. purified TGR, DTNB reduction, TNB absorbance 405 nm. Potency, µM (top dose mostly 114 µM), without a hit: at the top dose activity change, negative = inhibition, actives largely listed as inhibitors. 360,000 compounds, 3% hits; active = well fitted inhibition curve with a large enough effect; inconclusive = small, poorly fitted or top-dose-only effect; inactive = no such curve, though single readings can be large or run the other way; note: potency is the fitted concentration of half-maximal effect; % is set by controls: 0 for no effect and ±100 for the full control effect; nearly all actives have a fitted effect of over 60% in size
#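 TGR 20 nM + NADPH 100 uM (dispensed conc.), cpd preinc 15 min RT; start with NADPH (500 uM addition) then DTNB (15 mM addition). Kinetic TNB absorbance, 405 nm filter. Four-parameter Hill fit across titration.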
# CHX counter: counter-screen for Shiga toxin inhibitors: cycloheximide protein synthesis inhibition; max response, %; cell reporter, cycloheximide protein synthesis inhibition counterscreen; 300,000 compounds, 12% hits; in the data active = max response mostly above about 13%, no sharp cut-off; inactive = mostly below about 14%; note: read at 38.3 µM for the half of the compounds with a filed dose; 0% is about no effect
# * hit, by the source's call; ? = inconclusive; · = no result given; + = active, no number; [ ] = dose if it differs, or a comment.
SMILES,Shiga toxin inh,FMDV inh,Sm TGR block,CHX counter
O=C(NCc1ccccc1)c1ccc(Cl)nc1,70.4*,14.2%,7.7%,39.7*
O=C(COc1ccccc1-c1nc(-c2ccccc2)no1)Nc1cccc([N+](=O)[O-])c1,·,-13.0%,-2.2%,·
O=C(O)c1cc(=O)c2cccc(O)c2[nH]1,-2.4,-11.8%,·,2.9
O=C(NCc1ccccn1)c1ccccc1Cl,34.3,13.0%,?,20.2
COc1cc(Cl)c(C)cc1NC(=O)c1cnc(N2CCOCC2)c2ccccc12,·,-17.5%,-1.8%,·
CC/C=C\C/C=C\C/C=C\CCCCCCCC(=O)O,-7.8,-11.6%,35.5µM*,2.2
N/C(=N\OC(=O)COc1ccc(Cl)cc1Br)c1cccnc1,112.7*,52.1%,2.4%,31.0*
COc1ccccc1/C=C/c1nc(C#N)c(N(C)C)o1,87.5*,52.9%,?,33.2*
Cc1ccccc1C(=O)n1nc(-c2cccnc2)nc1NCc1ccc(F)cc1,·,?,11.7%,·
CCOc1ccc(CNC(=O)Nc2ccc3c(c2)N(C)C(=O)c2ccccc2S3)cc1,·,?,-13.1%,·
CCOc1ccc(-n2nc3ccc(NC(=O)Cc4ccccc4)cc3n2)cc1,·,22.4µM*,1.5%,·
CCCCCCCCCCOCCC(=O)O,·,-8.2%[6.7 µM],·,·
COC(=O)c1cccc(NC(=O)c2cccc(-n3cnnn3)c2)c1,·,-11.7%,·,·
CCOc1cc(C2c3c(oc4ccccc4c3=O)C(=O)N2Cc2ccccc2Cl)ccc1O (stereo not drawn),·,58.3%,0.0%,·
Cn1c(CN2CCOCC2)nc2cc(NC(=O)c3ccc(F)cc3)ccc21,53.8*,·,-1.6%,17.2*
Oc1cc(-n2cccn2)c(O)cc1-n1cccn1,70.1*,52.8%,3.55µM*,37.0*
COC(=O)c1ccc(/C=C2/SC(=S)N(CCC(=O)NCCCN3CCOCC3)C2=O)cc1,-3.8,23.9%,4.3%,2.4
CCOC(=O)c1snc(-c2ccc(F)cc2)c1N,102.6*,66.1%,-27.4%,35.4*
O=C(CCN1CCN(C(=O)c2ccccc2)CC1)c1ccc(Br)cc1,-2.5,-6.4%,0.316µM*,-0.2
CSc1ccc(/C=N/Nc2cccc(C(=O)O)c2)cc1,+,2.24µM*,19.0%,91.8*
O=C(CCSCc1ccccc1Cl)N1CCN(c2cccc(Cl)c2)CC1,-5.1,-19.2%,18.7%,-1.6
CCOC(=O)c1oc2ccc3c(c2c1C)C(=O)CC1(CCN(C(=O)OCC)CC1)O3,-6.6,?,-6.1%,-1.9
Cc1cccc(-c2nc(SCC(=O)NCC3CCCO3)c3c(=O)n(C)c(=O)n(C)c3n2)c1 (stereo not drawn),·,0.0%,3.5%,·
O=C(Cn1c(-c2cccs2)cc2ccccc21)N1CCN(c2ccccc2F)CC1,·,-2.3%,-0.8%,·
COCCSc1nnc(NC(=O)c2ccc([N+](=O)[O-])cc2)s1,49.2,30.2%,1.8%,14.7
SMILES,Shiga toxin inh,FMDV inh,Sm TGR block,CHX counter
O=C(c1cc(-c2ccc(Br)cc2)on1)N1CCOCC1,59.2*,20.7%,-2.4%,20.9*
Cc1nnc2sc(-c3cccc(F)c3)nn2c1=O,-5.9,2.7%,7.3%,-2.2
Cc1cccc(C)c1OCc1cc(C(=O)NCC2CCCCC2)no1,-5.1,-7.5%,2.1%,-3.4
C=C[C@]1(C)Cc2occ(C)c2C[C@H]1C(=C)C(=O)O,·,-13.4%,·,·
O=C(/C=C/c1ccc(O)cc1)OC[C@H]1O[C@@H](Oc2c(-c3ccc(O)cc3)oc3cc(O)cc(O)c3c2=O)[C@H](O)[C@@H](O)[C@@H]1O,13.0,·,·,-3.8
CC1CCN(CC(=O)c2ccccc2Cl)CC1,31.0*,1.2%,-1.4%,13.8
Cc1ccc(-c2cc(C(=O)NCc3ccccn3)c3ccccc3n2)cc1,44.8,39.3%,3.4%,30.1*
O=[N+]([O-])c1cccc(/C=C/c2nc3ccc([N+](=O)[O-])cc3[nH]2)c1,40.6,0.0%,2.0%,18.7*
CC(=O)N1CCCc2cc(S(=O)(=O)NCc3ccc(OC(C)C)cc3)ccc21,·,?,-6.4%,·
COc1cc(OC)c(C(=O)NCc2ccco2)cc1OC,-3.3,26.6%,?,14.6
COc1ccccc1C(=O)N[C@@H]1c2ccccc2C2(CCN(Cc3cccnc3)CC2)[C@H]1O,·,-5.8%,·,·
CCOC(=O)C(=O)/C(C#N)=C/Nc1ccccc1,-10.6,-12.2%,-24.5%,-1.0
Cc1ccccc1-c1noc(-c2ccccc2OCC(=O)Nc2ccccc2[N+](=O)[O-])n1,·,-23.0%,-2.2%,·
OC[C@H]1OC(Nc2ccc(N=Nc3ccccc3)cc2)[C@@H](O)[C@@H](O)[C@@H]1O (stereo partly drawn),112.3*,41.3%,8.1%,37.1*
CCOc1ccc(C(=O)N2CCN(Cc3ccccc3)CC2)cc1,7.9,·,-13.2%,16.7
COc1ccc(-n2nc3ccc(NC(=O)c4c(OC)cccc4OC)cc3n2)cc1,52.2,16.4%,0.9%,36.0*
COc1ccc(CNC(=O)C(=O)NCC(c2cccs2)S(=O)(=O)c2cccs2)cc1 (stereo not drawn),·,?,28.2µM*,·
CN1CCN(CC(=O)c2ccccc2F)CC1,14.6,4.3%,11.2µM*,-4.6
O=C(C1=C(O)C(=O)N(Cc2cccnc2)C1c1cccc(Oc2ccccc2)c1)c1ccco1 (stereo not drawn),·,38.7%,·,·
Cc1ccc(C(=O)Nc2cnc3ccccc3c2)cc1,-27.5,3.55µM*,-3.2%,-10.0
Cn1ccnc1SCCNC(=O)CCc1nnc(CCCCc2ccccc2)o1,22.8*,-8.8%,0.0%,12.3
CCN1C(=O)CC(CC(=O)N2CCC(c3nc4ccc(F)cc4[nH]3)CC2)(c2ccccc2C)C1=O (stereo not drawn),·,-11.1%,·,·
CSc1nnc2sc3cc(C)ccc3n12,·,36.5%,·,·
CCCn1c(CCC(=O)O)ccc1-c1ccccc1,-12.6,-4.7%,-30.4%,-2.6
Cc1ccc(Cn2c(C)c3cnn(CC(=O)N4CCN(c5cc(C)ccc5C)CC4)c(=O)c3c2C)cc1,·,?,-1.3%,·
SMILES,Shiga toxin inh,FMDV inh,Sm TGR block,CHX counter
Cc1cccc(C)c1OCc1cc(C(=O)NCc2cn(C)nc2C)no1,8.3,-23.0%,-27.3%,12.8*
CCOc1ccc2c(c1)c(=O)c(S(=O)(=O)c1ccc(C)cc1)cn2Cc1ccccc1Cl,·,-8.3%,0.4%,·
COc1ccc(CCc2ccnc3ccccc23)cc1,·,5.3%,·,·
Cc1cc(=O)n2c3c(sc2n1)C(=O)N(Cc1ccccc1)C3=O,-6.2,·,1.12µM*,-0.7
Cc1cc(=O)n2nc(-c3ccccc3)sc2n1,61.0*,32.5%,-0.4%,38.5*
O=C1c2ccccc2NC(c2ccco2)N1/N=C/c1ccco1 (stereo not drawn),71.2,-1.6%,·,32.5*
CCSc1nnc(NC(=O)Nc2cccc(C)c2)s1,100.5*,1.8%,19.1%,38.1*
CCSC1=NC2(CCN(C(=O)NC3CCCCC3)CC2)N=C1c1ccc(C)c(C)c1,·,-15.7%,8.0%,·
N#Cc1ccccc1NC(=O)Nc1cccs1,-22.4,13.9%,-24.5%,-3.3
Cc1cc(NC(=O)c2ccccc2F)ncc1NC(=O)c1cccs1,54.2,41.1%,4.5%,21.2*
CCN(CC)c1ccc(NC(=O)CN2CCN(S(=O)(=O)c3ccc(C(C)C)cc3)CC2)cc1,·,-19.6%,-7.8%,·
O=C(c1csnn1)N1CCC2(CCCN(c3ccc(-c4ccccc4)cc3)C2)CC1,·,-10.6%,·,·
COc1ccc(N2CCN(C(=O)Cc3c(C(=O)O)c(C)cn3C)CC2)cc1,·,-6.0%,-7.9%,·
CCOP(=O)(OCC)/C(C#N)=C/c1c[nH]c2ccccc12,7.1,-17.1%,-1.6%,-2.0
CC(=O)c1ccc(NC(=O)Cn2cc3c(n2)CCCC3)cc1,·,7.8%,-5.3%,·
COc1cccc(CNC(=O)c2cc3c(=O)oc4ccc(C)cc4c3s2)c1,·,-3.2%,6.5%,·
O=C(Nc1nc2ccccc2[nH]1)c1cccc(Br)c1,82.3*,14.1%,-1.5%,20.0*
